The campaign covered roughly 59,000 compounds. About 6,200 (11%) were called active. Another 9% or so got no clear call; they are omitted. Rule as the data show it: active = max dye-equivalent concentration above about 10 nM; inconclusive = mostly about 1.1 nM to 9.6 nM; inactive = weaker than that. The list comes from a sample in which actives are over-represented; it also holds similar structures and randomly drawn compounds. More than one record can exist for a structure, and the calls need not agree.

The assay is described as follows: qHTS Assay for Spectroscopic Profiling in 4-MU Spectral Region. As to conditions: compound autofluorescence, 340/450 nm, 4-MU equivalents; stronger effect = higher value. The text has this:
NIH Molecular Libraries Screening Centers Network [MLSCN] NIH Chemical Genomics Center [NCGC] […] Occasionally, the artifactual effect may originate from the compounds own spectral or other biophysical properties which generally tend to track its assay concentration. Pre-screening/profiling the library with respect to the compounds spectral properties should help one exclude false positives early on. While the most informative fluorescent profiling data set is obtained by performing a full excitation and emission scan of each well by using a monochromator-based plate reader, such an approach is practical only on a very limited scale as scanning each well requires long time. An alternative approach, applied here, is to perform plate reader scans using selected excitation and emission wavelength pairs to generate a multidimensional relational database that correlates compound concentration and the respective relative fluorescence intensity at a given wavelength set. A standard curve of 4-methylumbelliferone (4-MU) present on each plate as six-point concentration series, was used to compute a normalized fluorescence response, termed dye-equivalent concentration, for each compound at each concentration.
NCGC Assay Protocol Summary: Buffer: 100 mM Tris buffer, pH 8.0 Dye standard plate: The wells in columns 1 through 4 of a Kalypsys polypropylene 1536-well compound plate were filled with standard solutions of fluorophore corresponding to the spectral region of interest. Solutions of 4-MU were placed in the following wells: A1, B1: 3 mM, A2, B2: 300 uM, A3, B3: 30 uM, A4, B4: zero (DMSO), C1, D1: 3 uM, C2, D2: 900 nM, C3, D3: 300 nM, C4, D4: zero (DMSO). Assay Steps: Six uL of buffer were dispensed to 1536-well Greiner black plates. Compounds and dye standards (23 nL) were transferred via Kalypsys PinTool. The plates were incubated for 15 min at room temperature, and then read on ViewLux (Perkin-Elmer) High-throughput CCD imager using 340 nm and 450 nm excitation and emission filter set. Keywords: NIH Roadmap, MLSCN, MLI, MLSMR, qHTS, NCGC, Fluorescent Profiling, 4MU, 4-MU
In general terms: In qHTS, concentration-response curves come from the screen itself.
On to `C[C@]12CC[C@H](O)C[C@@H]1CC[C@H]1[C@H]2CC[C@]2(C)C(=O)CC[C@@H]12`, for which the max dye-equivalent concentration is 69 nM (active) and the outcome was inactive.

In the case of `c1ccc(N2CC[C@@]3(CCCNC3)C2)nc1`, the max dye-equivalent concentration entry is “inactive”.

As to `CC(C)(O)/C=C\C(=O)[C@](C)(O)[C@H]1[C@H](O)C[C@]2(C)[C@@H]3CC=C4[C@@H](C=C(O)C(=O)C4(C)C)[C@]3(C)C(=O)C[C@@]12C`, the max dye-equivalent concentration result is “inactive”.

For `c1ccc2c(c1)[I+]c1ccccc1-2`, the max dye-equivalent concentration entry is “inactive”.

As for `O=C(O)C(=O)Cc1ccc2c(c1)OCO2`, the max dye-equivalent concentration result was “inactive”.

`CC1=CC(=O)C2=C(C)C[C@H](O)[C@@H]3[C@@H](OC(=O)[C@H]3C)[C@H]12`: the max dye-equivalent concentration entry is “inactive”.

For `C[C@]12CC[C@H](O)CC1=CC[C@@H]1[C@H]2CC[C@]2(C)C(=O)CC[C@H]12`, the max dye-equivalent concentration entry is “inactive”.

`CC(C)(O)[C@H]1[C@H]2OC(=O)[C@@H]1[C@]1(O)C[C@H]3O[C@]34C(=O)O[C@H]2[C@]14C`: the max dye-equivalent concentration result is “inactive”.

For the molecule `C[N+]1(C)C2CC(OC(=O)C(CO)c3ccccc3)CC1[C@@H]1O[C@H]21` (stereo partly specified), the max dye-equivalent concentration entry is “inactive”.

Take `C[C@@]12CC[C@H]3[C@@H](CC[C@]4(O)C[C@H](O)CC[C@@]34C=O)[C@]1(O)CC[C@@H]2C1=CC(=O)OC1`: the max dye-equivalent concentration result was “inactive”.

With `CC(=O)NBr`, the max dye-equivalent concentration entry is “inactive”.

Take `C[C@H](Br)C(=O)N[C@H](CO)C(=O)O`: the max dye-equivalent concentration result was “inactive”.

As for `CSC1=NP(=S)(SC)N(C)c2nc3n(c21)CCC3` (stereo unspecified), the max dye-equivalent concentration is 22 nM (active).

With `CN1CCN(C(=O)O[C@@H]2c3nccnc3C(=O)N2c2ccc(Cl)cn2)CC1`, the max dye-equivalent concentration entry was “inactive”.

As to `CC(C)CCC1(CCN)C(=O)NC(=O)NC1=O`, the max dye-equivalent concentration entry is “inactive”.

As for `NCC[Se][Se]CCN`, the max dye-equivalent concentration entry was “inactive”.

For `O=C(Nc1cccc(F)c1)N1CC[C@@]2(CCCN(C(=O)Oc3ccccc3)C2)C1`, the max dye-equivalent concentration result is “inactive”.

`CCOC(=O)c1c(-c2ccccc2)oc2ccc(OC(=O)N(C)C)cc12`: the max dye-equivalent concentration was 50 nM (active).

Regarding `c1csc(CN2CC3(CCNCC3)C2)n1`, the max dye-equivalent concentration result is “inactive”.

Take `COC(=O)C(O)(c1ccc(NC(=O)c2ccco2)c(OC)c1)C(F)(F)F` (stereo unspecified): the max dye-equivalent concentration entry was “inactive”.

For the molecule `C[C@H]1CC[C@@]2(NC1)O[C@@H]1C[C@H]3[C@@H]4CC=C5C[C@@H](O)CC[C@]5(C)[C@@H]4CC[C@]3(C)[C@@H]1[C@@H]2C`, the max dye-equivalent concentration result is “inactive”.

As for `C[C@@]12CC[C@H](O)C[C@@H]1CC[C@@H]1[C@@H]2CC[C@@]2(C)[C@@H](C3=CC(=O)OC3)[C@H](O)C[C@]12O`, the max dye-equivalent concentration result was “inactive”.

With `C=CCN1C(=O)C2(C(C(=O)OCC)=C(N)Oc3c2c(=O)oc2ccccc32)c2ccccc21` (stereo unspecified), the max dye-equivalent concentration result is “inactive”.

`CCN(CC)CCn1ncc2c(N)ncnc21`: the max dye-equivalent concentration result was “inactive”.

`NCCc1ccc(S(=O)(=O)F)cc1`: the max dye-equivalent concentration result was “inactive”.

For `NC(=O)c1ccc(OC[C@H](O)CN2CC=C(c3ccc(F)cc3)CC2)cc1`, the max dye-equivalent concentration entry was “inactive”.

Turning to `O=C1C2CCN(CC2)C1(CO)CO`, the max dye-equivalent concentration entry is “inactive”.

With `NCCc1c[nH]c2ccc(O)cc12`, the max dye-equivalent concentration result was “inactive”.

On to `COc1ccc(C2NCc3ccc4c(c3-n3cccc32)OCO4)cc1OC` (stereo unspecified), for which the max dye-equivalent concentration entry is “inactive”.

Take `c1ccc(CN2CC[C@@]3(CCCNC3)C2)cc1`: the max dye-equivalent concentration was 11 nM (active).

As for `CC[C@@](O)(C(=O)O)c1cc2n(c(=O)c1CO)Cc1cc3ccccc3nc1-2`, the max dye-equivalent concentration was 840 nM (active).

For the molecule `CC(=O)O[C@H]1CC[C@@]2(C)[C@@H](CC[C@H]3[C@H]2CC(=O)[C@]2(C)[C@@H]3C[C@@H](N3CC3)[C@H]2C(C)=O)C1`, the max dye-equivalent concentration result was “inactive”.

For the molecule `O=C(c1cc(-c2ccncc2)nc2ccccc12)N1CCC2(CC1)OCCO2`, the max dye-equivalent concentration result was “inactive”.

Take `CCN1C[C@]2(C)CC[C@H](O)[C@@]34[C@@H]5CC6[C@@H](OC)C[C@@](O)([C@@H]5[C@@H]6O)[C@H](C[C@@H]23)[C@H]14`: the max dye-equivalent concentration entry is “inactive”.

For `Cc1cccc(-n2c(C)nc3cc(C(=O)N4CCC5(CC4)OCCO5)ccc32)c1`, the max dye-equivalent concentration entry was “inactive”.

On to `CC[C@]1(O)C(=O)OCc2c1cc1n(c2=O)Cc2cc3ccccc3nc2-1`, for which the max dye-equivalent concentration is 2300 nM (active).

In the case of `Cc1ccc(S(=O)(=O)O[C@H]2CN3CCC2CC3)cc1`, the max dye-equivalent concentration result was “inactive”.

Consider `O=C(c1cc2nc(-c3ccccc3)cc(-c3ccccc3)n2n1)N1CCC2(CC1)OCCO2`, for which the max dye-equivalent concentration is 64 nM (active).

Regarding `NC[C@H](O)c1ccc(O)cc1`, the max dye-equivalent concentration entry was “inactive”.

For `CCOC(=O)c1c(N)n(Cc2ccccc2)c2nc3ccccc3nc12`, the max dye-equivalent concentration is 1100 nM (active).

On to `CCNC[C@H](O)c1cccc(O)c1`, for which the max dye-equivalent concentration entry was “inactive”.

Turning to `CS(=N)(=O)CC[C@H](N)P(=O)(O)O` (stereo partly specified), the max dye-equivalent concentration result is “inactive”.

As for `c1csc(CN2CCCC3(CCNCC3)C2)n1`, the max dye-equivalent concentration result is “inactive”.

With `CN1[C@@H]2CC[C@H]1CC(OC(=O)c1cc(Cl)cc(Cl)c1)C2` (stereo partly specified), the max dye-equivalent concentration result is “inactive”.

`N[C@H](C(=O)O)c1cc(=O)[nH]o1`: the max dye-equivalent concentration result is “inactive”.

For `C/C(CCc1c[nH]c2ccccc12)=N\O`, the max dye-equivalent concentration is 13 nM (active).

As to `COc1cc(C[C@H](C)N)c(OC)cc1I`, the max dye-equivalent concentration entry was “inactive”.

With `CCN1c2nc3c(C)cccn3c(=O)c2CC2(C(=O)N(C)C(=O)N(C)C2=O)C1C` (stereo unspecified), the max dye-equivalent concentration is 29 nM (active).

In the case of `CC(=O)c1c(O)c(C)c(O)c(Cc2c(O)c3c(c(C(=O)/C=C\c4ccccc4)c2O)OC(C)(C)C=C3)c1O`, the max dye-equivalent concentration result was “inactive”.

On to `CCN1C[C@@]2(COC)CC[C@H](OC)[C@]34[C@@H]1[C@]1(OCO[C@@]15C[C@@H](OC)C1C[C@H]3[C@H]5[C@@H]1OC)[C@H](O)[C@@H]24`, for which the max dye-equivalent concentration result was “inactive”.

These data come from PubChem BioAssay AID589 (National Center for Advancing Translational Sciences (NCATS), 2007).
